9 compounds from PubChem BioAssay (NCI) can be followed below.

Assay [1] can be described thus: NCI Yeast Anticancer Drug Screen. Data for the rad50 strain (AID 155).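 Also: 0% = growth of vehicle-only cultures of the same strain.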 As to conditions: S. cerevisiae rad50 strain growth inhibition, hits give high values. In outline: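 Genetically altered yeast (DNA repair pathway); compound treatment; growth inhibition vs vehicle ctrl.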
A short description of assay [2]: NCI Yeast Anticancer Drug Screen. Data for the mec2-1 strain (AID 157). As to conditions: S. cerevisiae mec2-1 strain, hits give high values. The method in brief:
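Cells of the genetically defined mec2-1 yeast strain are incubated with test compound. Inhibition of growth is calculated against vehicle-treated controls.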

Assay [3] in a line: NCI Yeast Anticancer Drug Screen. Data for the sgs1 mgt1 strain (AID 161).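 Also: 0% = growth of cultures given vehicle only.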 As to conditions: S. cerevisiae sgs1 mgt1 strain, hits give high values. The method in brief: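 Genetically altered yeast, compound exposure, growth inhibition relative to vehicle.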
Assay [4] in a line: NCI Yeast Anticancer Drug Screen. Data for the cln2 rad14 strain (AID 165).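 Also: 0% = growth equal to vehicle treated cultures.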 Conditions: S. cerevisiae cln2 rad14 strain, hits give high values. In outline: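 The screen exposed genetically defined yeast (cln2 rad14) to test compounds and scored growth inhibition relative to vehicle-treated controls.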
Assay [5] is described as follows: NCI Yeast Anticancer Drug Screen. Data for the bub3 strain (AID 167). Conditions: S. cerevisiae bub3 mutant strain, hits give high values. In outline:
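Yeast carrying a defined mutation is treated with each compound, and growth is compared with that of vehicle-exposed cells to give inhibition.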

Assay [6] is described as follows: NCI Yeast Anticancer Drug Screen. Data for the mlh1 rad18 strain (AID 175). As to conditions: S. cerevisiae mlh1 rad18 strain growth inhibition, hits give high values. In outline:
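Compound-treated yeast growth, normalised to vehicle controls. Strain bears defined DNA repair mutations.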

Setting [7] is: at 5.0 µM (retest, dose inferred, filed as 0.5).
Where [8] appears, read: at 50.0 µM (retest, dose inferred, filed as 5.0).

SMILES strings stand for the structures. The panel holds about 79,000 compounds, 15% with a hit somewhere; the sample as a whole holds those more often. Unmarked numbers belong to inactive results. Active and inactive are the calls of the source. Rule as the data show it: active = growth inhibition above about 70%; inactive = the rest.

As for `O=C(CC1C(=O)c2ccccc2C1=C1C(=O)c2ccccc2C1=O)c1ccccc1` (configuration not stated), the growth inhibition in assay [1] (setting [7]) was -8%; in assay [1] (setting [8]), 71% (active); in assay [1] (at 50.0 µM), 81.8% (active); in assay [2] (setting [7]), 22%; in assay [2] (setting [8]) it was 92% (active); in assay [2] (at 50.0 µM) it was 89.8% (active). Besides, the growth inhibition in assay [3] (setting [7]) is 9%; in assay [3] (setting [8]), 84% (active); in assay [3] (at 50.0 µM) it was 89.3% (active); in assay [4] (setting [7]) it was 19%; in assay [4] (setting [8]) it was 69%; in assay [4] (at 50.0 µM), 68%. The growth inhibition in assay [5] (setting [7]) is 11%; in assay [5] (setting [8]), 94% (active); in assay [5] (at 50.0 µM), 79.2% (active); in assay [6] (setting [7]), -3%; in assay [6] (setting [8]), 95% (active); in assay [6] (at 50.0 µM) it was 74% (active).

`Nc1ccc2c(SCCCCCCCCSc3c4ccccc4nc4cc(N)ccc34)c3ccccc3nc2c1`: the growth inhibition in assay [1] (setting [7]) was 1%; in assay [1] (setting [8]) it was 74% (active); in assay [1] (at 50.0 µM) it was 48.9%; in assay [2] (setting [7]), 1%; in assay [2] (setting [8]) it was 67%; in assay [2] (at 50.0 µM) it was 9.15%. The growth inhibition in assay [3] (setting [7]) is -2%; in assay [3] (setting [8]) it was 72% (active); in assay [3] (at 50.0 µM), 22.9%; in assay [4] (setting [7]) it was -4%; in assay [4] (setting [8]), 32%; in assay [4] (at 50.0 µM), 33.2%. The growth inhibition was -3% in assay [5] (setting [7]); 72% (active) in assay [5] (setting [8]); -4.05% in assay [5] (at 50.0 µM); 2% in assay [6] (setting [7]); 94% (active) in assay [6] (setting [8]); 32% in assay [6] (at 50.0 µM).

As for `COc1ccc(C(C)=O)c(OC(=O)c2ccccc2)c1OC(=O)c1ccccc1`, the growth inhibition was -22% in assay [1] (setting [7]); 9% in assay [1] (setting [8]); 5.05% in assay [1] (at 50.0 µM); -1% in assay [2] (setting [7]); 7% in assay [2] (setting [8]); 10.2% in assay [2] (at 50.0 µM). For the same compound, the growth inhibition in assay [3] (setting [7]) is -21%; in assay [3] (setting [8]) it was -10%; in assay [3] (at 50.0 µM), -12.1%; in assay [4] (setting [7]), 2%; in assay [4] (setting [8]), 11%; in assay [4] (at 50.0 µM) it was -3%. Also, the growth inhibition in assay [5] (setting [7]) was -10%; in assay [5] (setting [8]), -1%; in assay [5] (at 50.0 µM), 1.15%; in assay [6] (setting [7]), -1%; in assay [6] (setting [8]) it was 4%; in assay [6] (at 50.0 µM), -0.9%.

With `N=C(N)c1ccc(Nc2ccc(C(=N)N)cc2)cc1`, the growth inhibition in assay [1] (setting [7]) is 20%; in assay [1] (setting [8]), 5%; in assay [1] (at 50.0 µM), 91.2% (active); in assay [2] (setting [7]) it was 30%; in assay [2] (setting [8]) it was -7%; in assay [2] (at 50.0 µM), 86.3% (active). The growth inhibition in assay [3] (setting [7]) is 19%; in assay [3] (setting [8]), 9%; in assay [3] (at 50.0 µM) it was 90% (active); in assay [4] (setting [7]), 1%; in assay [4] (setting [8]), 14%; in assay [4] (at 50.0 µM), 72.2% (active). The growth inhibition was 21% in assay [5] (setting [7]); 56% in assay [5] (setting [8]); 97.8% (active) in assay [5] (at 50.0 µM); 14% in assay [6] (setting [7]); 39% in assay [6] (setting [8]); 91% (active) in assay [6] (at 50.0 µM).

`CCOC(=O)c1cnc2cc3cccccc3n2c1=O`: the growth inhibition is 4% in assay [1] (setting [7]); 62% in assay [1] (setting [8]); 71.7% (active) in assay [1] (at 50.0 µM); -1% in assay [2] (setting [7]); 41% in assay [2] (setting [8]); 42.5% in assay [2] (at 50.0 µM). In addition, the growth inhibition in assay [3] (setting [7]) was 13%; in assay [3] (setting [8]) it was 65%; in assay [3] (at 50.0 µM) it was 76.5% (active); in assay [4] (setting [7]), -2%; in assay [4] (setting [8]), 44%; in assay [4] (at 50.0 µM), 54.9%. Also, the growth inhibition in assay [5] (setting [7]) was -2%; in assay [5] (setting [8]), 67%; in assay [5] (at 50.0 µM), 31.6%; in assay [6] (setting [7]), -1%; in assay [6] (setting [8]) it was 86% (active); in assay [6] (at 50.0 µM), 93.3% (active).

Regarding `COc1ccc(CN2CCCN(Cc3ccc(OC)cc3OC)C2c2cc(Cl)cc(Cl)c2O)c(OC)c1`, the growth inhibition is 10% in assay [1] (setting [7]); 52% in assay [1] (setting [8]); 73.8% (active) in assay [1] (at 50.0 µM); 16% in assay [2] (setting [7]); 93% (active) in assay [2] (setting [8]); 33.3% in assay [2] (at 50.0 µM). Also, the growth inhibition in assay [3] (setting [7]) was -10%; in assay [3] (setting [8]) it was 75% (active); in assay [3] (at 50.0 µM), 76.2% (active); in assay [4] (setting [7]) it was -2%; in assay [4] (setting [8]), 35%; in assay [4] (at 50.0 µM), 30.9%. The growth inhibition in assay [5] (setting [7]) was 3%; in assay [5] (setting [8]), 79% (active); in assay [5] (at 50.0 µM), 3.9%; in assay [6] (setting [7]) it was 27%; in assay [6] (setting [8]), 94% (active); in assay [6] (at 50.0 µM), 61.4%.

Take `O=C(O)Cc1ccc2ccccc2c1-c1ccccc1`: the growth inhibition was -1% in assay [1] (setting [7]); 93% (active) in assay [1] (setting [8]); 86.7% (active) in assay [1] (at 50.0 µM); -11% in assay [2] (setting [7]); 93% (active) in assay [2] (setting [8]); 91.8% (active) in assay [2] (at 50.0 µM). Besides, the growth inhibition in assay [3] (setting [7]) was 2%; in assay [3] (setting [8]), -19%; in assay [3] (at 50.0 µM) it was 85% (active); in assay [4] (setting [7]), -3%; in assay [4] (setting [8]), 98% (active); in assay [4] (at 50.0 µM), 95% (active). The growth inhibition in assay [5] (setting [7]) was -11%; in assay [5] (setting [8]) it was 92% (active); in assay [5] (at 50.0 µM), 94.7% (active); in assay [6] (setting [7]), -20%; in assay [6] (setting [8]), 94% (active); in assay [6] (at 50.0 µM), 90.2% (active).

As to `COc1cc(C2c3cc4c(cc3[C@@H](Nc3cccc(O)c3)C3COC(=O)[C@H]23)OCO4)cc(OC)c1O` (some centres not stated), the growth inhibition is 96% (active) in assay [1] (setting [7]); 97% (active) in assay [1] (setting [8]); 85% (active) in assay [1] (at 50.0 µM); 96% (active) in assay [2] (setting [7]); 98% (active) in assay [2] (setting [8]); 90.7% (active) in assay [2] (at 50.0 µM). The growth inhibition in assay [3] (setting [7]) is 28%; in assay [3] (setting [8]), 97% (active); in assay [3] (at 50.0 µM), 88.5% (active); in assay [4] (setting [7]), 33%; in assay [4] (setting [8]), 90% (active); in assay [4] (at 50.0 µM) it was 88.8% (active). Besides, the growth inhibition in assay [5] (setting [7]) is 21%; in assay [5] (setting [8]), 93% (active); in assay [5] (at 50.0 µM) it was 87.7% (active); in assay [6] (setting [7]), 94% (active); in assay [6] (setting [8]) it was 97% (active); in assay [6] (at 50.0 µM), 87% (active).

With `CCCC1=C(c2ccccc2)C(O)(c2ccccc2)C(CCC)C1=O` (configuration not stated), the growth inhibition in assay [1] (setting [7]) was 0%; in assay [1] (setting [8]), 46%; in assay [1] (at 50.0 µM) it was 97.8% (active); in assay [2] (setting [7]) it was 4%; in assay [2] (setting [8]) it was 47%; in assay [2] (at 50.0 µM) it was 96.4% (active). In addition, the growth inhibition in assay [3] (setting [7]) was 0%; in assay [3] (setting [8]) it was 37%; in assay [3] (at 50.0 µM), 96.2% (active); in assay [4] (setting [7]), -9%; in assay [4] (setting [8]), 19%; in assay [4] (at 50.0 µM), 95.3% (active). For the same compound, the growth inhibition in assay [5] (setting [7]) is -3%; in assay [5] (setting [8]), 69%; in assay [5] (at 50.0 µM), 93.3% (active); in assay [6] (setting [7]), 4%; in assay [6] (setting [8]), 47%; in assay [6] (at 50.0 µM), 95.8% (active).
